We go through eight compounds from PubChem BioAssay (NCI).

SMILES strings stand for the structures. The panel holds about 83,000 compounds, 20% with a hit somewhere; the sample as a whole holds those more often.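 Compound tested at a single concentration for 48 hours in 96-well plates; a percent growth value below 10 was scored as active.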 Unmarked numbers belong to inactive results. Active and inactive are the calls of the source.

What all share (assay): NCI-60 one-dose screen, 48 h (100 = growth as untreated, 0 = no growth, -100 = all killed)
Settings in all cases: 10 µM unless noted

For experiment [1], the system named is DU-145 prostate.
The test system of experiment [2] is K-562 leukemia.
Experiment [3] has as its system MALME-3M melanoma.
The subject of experiment [4] is MDA-MB-231 breast.
For experiment [5], the system named is RXF 393 renal.
Experiment [6] deals with SF-268 CNS.
Experiment [7] relates to SF-295 CNS.
The test system of experiment [8] is SF-539 CNS.
For experiment [9], the system named is UACC-257 melanoma.
Experiment [10] deals with M14 melanoma.
In experiment [11] the test system is HCT-15 colon.
Experiment [12] relates to HT29 colon.
The subject of experiment [13] is SNB-75 CNS.
Experiment [14] has as its system SNB-19 CNS.
The test system of experiment [15] is U251 CNS.
The subject of experiment [16] is PC-3 prostate.
For experiment [17], the system named is SK-MEL-5 melanoma.
In experiment [18] the test system is UACC-62 melanoma.
For experiment [19], the system named is LOX IMVI melanoma.
In experiment [20] the test system is SK-MEL-28 melanoma.

On to `CCN(C)CCCOc1ccc(/C(=C(\C)Cc2cccc(OC)c2)c2ccc(OC(C)=O)cc2)cc1`, for which the growth in experiment [1] was 104%; in experiment [2] it was 101%; in [3], 97.3%; in experiment [4] it was 104%; in experiment [5] it was 106%; in [6], 94.1%. The growth is 99.1% in experiment [7]; 101% in [8]; 109% in experiment [9]; 101% in experiment [10]; 101% in experiment [11]; 102% in experiment [12]. In addition, the growth in experiment [13] is 81.7%; in experiment [14], 102%; in experiment [15], 97.1%; in [16], 98.1%; in experiment [17], 99.1%; in experiment [18], 98.4%. In [19], the growth was 97.2%.

As to `CCN(CC)CCCC(C)Nc1cnc(C(=O)Nc2ccc(Cl)c3cccnc23)cn1` (configuration not stated), the growth in experiment [1] is 53.1%; in [2], -45.8% (active); in [3], -71.8% (active); in experiment [4], -29.7% (active); in experiment [5], 18.7%; in [6], 35.8%. Further, the growth was 63% in [7]; -73.6% (active) in experiment [8]; -33% (active) in experiment [9]; -73.1% (active) in [10]; 3.73% (active) in experiment [11]; -49.4% (active) in [12]. For the same compound, the growth in experiment [13] was 41.7%; in [14], 49.6%; in [15] it was -35.3% (active); in experiment [16], 39.4%; in experiment [17] it was -3.7% (active); in experiment [18], -52.4% (active). In addition, the growth in [19] was -83.9% (active).

As for `Cc1cc(C)c2c(n1)sc1c(Nc3ccc(Cl)cc3Cl)ncnc12`, the growth is 20.3% in experiment [1]; 42.9% in experiment [2]; 53.4% in experiment [3]; 58.7% in experiment [4]; 28.8% in experiment [5]; 17.9% in experiment [6]. The growth in experiment [7] was 14.3%; in [8], 4.9% (active); in experiment [9], 36.4%; in experiment [10] it was -34.3% (active); in experiment [11], 46.2%; in experiment [12] it was 38.9%. The growth in [13] was 39.7%; in experiment [14], 32.4%; in experiment [15], 25%; in [16], 50.9%; in experiment [17], 25.5%; in experiment [18], 15.6%. Besides, the growth is 10.2% in experiment [19] and 61.4% in experiment [20].

As for `CCCCn1cnc(-c2cc(-c3ccccc3)cc(C(F)(F)F)c2)n1`, the growth in [1] was 106%; in experiment [2], 95.9%; in experiment [3], 89.6%; in experiment [4], 106%; in experiment [5] it was 99.9%; in experiment [6] it was 104%. Also, the growth in experiment [7] was 102%; in [8], 103%; in experiment [9], 96.7%; in experiment [10] it was 98%; in experiment [11] it was 104%; in experiment [12] it was 101%. In addition, the growth was 98.9% in experiment [13]; 98.6% in experiment [14]; 97.7% in [15]; 82.7% in [16]; 101% in experiment [17]; 90.3% in experiment [18]. Moreover, the growth in [19] was 105%; in experiment [20], 109%.

Turning to `Cc1cc(C)c2c(n1)sc1c(Nc3ccc(O)cc3)ncnc12`, the growth in experiment [1] was 21.3%; in experiment [2], 45.1%; in experiment [3], 63.9%; in experiment [4], 59%; in [5], 32%; in [6], 19.3%. Besides, the growth is 18.3% in experiment [7]; 3.84% (active) in [8]; 38.7% in [9]; -21.5% (active) in [10]; 51.7% in [11]; 40% in experiment [12]. For the same compound, the growth is 50.4% in [13]; 31% in [14]; 26.6% in experiment [15]; 47.2% in experiment [16]; 25.6% in experiment [17]; 16.1% in experiment [18]. Besides, the growth in experiment [19] was 13.1%; in experiment [20], 77.7%.

Turning to `Cc1ccc(C2CC(c3cccs3)=NN2c2ccc(S(N)(=O)=O)cc2)s1` (configuration not stated), the growth in experiment [1] was 99.2%; in experiment [2], 77.9%; in experiment [3] it was 79.4%; in experiment [4], 91.6%; in [5], 93.1%; in experiment [6], 96.5%. In addition, the growth in [7] was 98.3%; in [8] it was 104%; in [9], 36.3%; in experiment [10], 81.9%; in experiment [11], 80.8%; in experiment [12] it was 86.5%. The growth is 74.5% in experiment [13]; 84.8% in experiment [14]; 78.5% in experiment [15]; 56.4% in experiment [16]; 65.7% in experiment [17]; 44.1% in experiment [18]. In addition, the growth was 104% in experiment [19] and 64.9% in [20].

With `COc1ccc(NC(=O)c2ccc(C(F)(F)F)nc2Nc2ccc(Cl)cc2C)cc1Cl`, the growth in experiment [1] is 9.29% (active); in [2], 16.4%; in experiment [3] it was 34.8%; in [4] it was 7.34% (active); in experiment [5] it was 42.5%; in [6], 38.2%. Besides, the growth is 3.72% (active) in [7]; 50.3% in [8]; 22% in [9]; 34.2% in experiment [10]; 22.4% in experiment [11]; 26.6% in [12]. In addition, the growth was 35% in [13]; 30% in experiment [14]; 20.3% in experiment [15]; 10.2% in experiment [16]; 28.2% in [17]; 15.3% in experiment [18]. The growth in experiment [19] was 13.4%.

With `COc1cc(C2CC(c3ccc(Cl)cc3)=NN2C=O)ccc1OS(=O)(=O)c1ccc(C)cc1` (configuration not stated), the growth in experiment [1] is 105%; in [2] it was 82.1%; in experiment [3], 93.8%; in experiment [4], 92.5%; in experiment [5], 97.2%; in [6], 100%. In addition, the growth was 87.4% in experiment [7]; 89.6% in [8]; 85.3% in [9]; 84% in [10]; 89.7% in experiment [11]; 99.3% in experiment [12]. Moreover, the growth in experiment [13] is 91.5%; in experiment [14], 86.7%; in experiment [15] it was 91%; in experiment [16], 94.4%; in [17], 86.3%; in [18], 78.6%. Also, the figures for the growth in experiment [19] and in experiment [20] were 97.2% and 103%, respectively.
